According to PubChem BioAssay AID1159580 (chemical genetic matrix, 2015):
The whole screen tested about 5,500 compounds, of which about 2,000 (36%) were called active. Roughly 18% stayed inconclusive and do not appear here. No stated cut-off is given here; in the data, active means normalized growth mostly below about 0.91 (no sharp cut-off); inconclusive means no clear call, values can overlap the other calls; inactive means mostly above about 0.92. This is one part of the list.

Experiment: chemical genetic growth profiling, strain panel (AID 1159580);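 further: tested at 20 µM; growth read once vehicle control cultures reached saturation at 30 °C; 1 = growth at the plate median or of vehicle wells; lower values mean less growth of the strain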
Conditions: growth OD

Measured: normalized growth

NCC(=O)CCC(=O)O
inactive: S. cerevisiae deletion strains, locus YJR075W, strain HOC1, hits give low values 1.02 | S. cerevisiae deletion strains, locus YKL009W, strain mrt4, hits give low values 1.07 | S. cerevisiae deletion strains, locus YKL068W, hits give low values 0.995 | S. cerevisiae deletion strains, locus YKL085W, strain MDH1 (second series), hits give low values 0.997 | S. cerevisiae deletion strains, locus YKL085W, strain MDH1, hits give low values 0.997 | S. cerevisiae deletion strains, locus YKL160W, strain elf1, hits give low values 0.98 | S. cerevisiae deletion strains, locus YKL190W, strain CNB1, hits give low values 1.01 | S. cerevisiae deletion strains, locus YKR001C, strain vps1, hits give low values 0.982 | S. cerevisiae deletion strains, locus YKR026C, strain gcn3, hits give low values 0.981 | S. cerevisiae deletion strains, locus YKR091W, strain srl3, hits give low values 0.981 | S. cerevisiae deletion strains, locus YLL001W, strain dnm1, hits give low values 0.93 | S. cerevisiae deletion strains, locus YLL026W, hits give low values 0.982 | S. cerevisiae deletion strains, locus YLL041C, strain sdh2, hits give low values 0.987 | S. cerevisiae deletion strains, locus YLR027C, strain aat2, hits give low values 0.98 | S. cerevisiae deletion strains, locus YLR039C, strain RIC1, hits give low values 1.03 | S. cerevisiae deletion strains, locus YLR058C, strain SHM2, hits give low values 1.01 | S. cerevisiae deletion strains, locus YLR102C, strain apc9, hits give low values 0.983 | S. cerevisiae deletion strains, locus YLR113W, strain HOG1, hits give low values 1.03 | S. cerevisiae deletion strains, locus YLR221C, strain rsa3, hits give low values 1.03 | S. cerevisiae deletion strains, locus YLR258W, strain gsy2, hits give low values 0.994 | S. cerevisiae deletion strains, locus YLR262C, strain YPT6 (second series), hits give low values 0.958 | S. cerevisiae deletion strains, locus YLR262C, strain YPT6, hits give low values 1.05 | S. cerevisiae deletion strains, locus YLR268W, strain sec22, hits give low values 0.953 | S. cerevisiae deletion strains, locus YLR320W, strain mms22, hits give low values 0.976 | S. cerevisiae deletion strains, locus YLR330W, strain CHS5, hits give low values 1.01 | S. cerevisiae deletion strains, locus YLR342W, strain FKS1 (second series), hits give low values 1.03 | S. cerevisiae deletion strains, locus YLR342W, strain FKS1, hits give low values 0.959 | S. cerevisiae deletion strains, locus YLR357W, strain rsc2, hits give low values 0.954 | S. cerevisiae deletion strains, locus YLR370C, strain arc18, hits give low values 1.01 | S. cerevisiae deletion strains, locus YLR371W, strain rom2, hits give low values 0.988 | S. cerevisiae deletion strains, locus YLR384C, strain iki3, hits give low values 0.997 | S. cerevisiae deletion strains, locus YLR418C, strain cdc73, hits give low values 0.994 | S. cerevisiae deletion strains, locus YML016C, strain PPZ1, hits give low values 1.01 | S. cerevisiae deletion strains, locus YML032C, strain rad52, hits give low values 0.981 | S. cerevisiae deletion strains, locus YML120C, strain ndi1, hits give low values 0.983 | S. cerevisiae deletion strains, locus YML124C, strain tub3, hits give low values 0.997 | S. cerevisiae deletion strains, locus YMR058W, strain fet3, hits give low values 0.984 | S. cerevisiae deletion strains, locus YMR078C, strain ctf18, hits give low values 0.991 | S. cerevisiae deletion strains, locus YMR125W, strain sto1, hits give low values 0.977 | S. cerevisiae deletion strains, locus YMR129W, hits give low values 0.99 | S. cerevisiae deletion strains, locus YMR205C, strain PFK2, hits give low values 0.976 | S. cerevisiae deletion strains, locus YMR223W, strain ubp8, hits give low values 0.998 | S. cerevisiae deletion strains, locus YMR231W, strain pep5, hits give low values 0.972 | S. cerevisiae deletion strains, locus YMR263W, strain SAP30, hits give low values 1.01 | S. cerevisiae deletion strains, locus YMR307W, strain GAS1, hits give low values 1.05 | S. cerevisiae deletion strains, locus YNL067W, strain RPL9B, hits give low values 0.997 | S. cerevisiae deletion strains, locus YNL071W, strain lat1, hits give low values 0.995 | S. cerevisiae deletion strains, locus YNL128W, strain TEP1, hits give low values 1.02 | S. cerevisiae deletion strains, locus YNL153C, strain GIM3, hits give low values 1 | S. cerevisiae deletion strains, locus YNL183C, strain NPR1, hits give low values 0.986 | S. cerevisiae deletion strains, locus YNL209W, strain ssb2, hits give low values 0.997 | S. cerevisiae deletion strains, locus YNL233W, strain BNI4, hits give low values 1.02 | S. cerevisiae deletion strains, locus YNL248C, strain rpa49, hits give low values 1 | S. cerevisiae deletion strains, locus YNL250W, strain rad50, hits give low values 0.993 | S. cerevisiae deletion strains, locus YNL271C, strain bni1, hits give low values 0.98 | S. cerevisiae deletion strains, locus YNL298W, strain CLA4, hits give low values 0.984 | S. cerevisiae deletion strains, locus YNL307C, strain MCK1, hits give low values 1 | S. cerevisiae deletion strains, locus YNL322C, strain KRE1 (second series), hits give low values 0.964 | S. cerevisiae deletion strains, locus YNL322C, strain KRE1, hits give low values 1.02 | S. cerevisiae deletion strains, locus YNR049C, strain mso1, hits give low values 0.981 | S. cerevisiae deletion strains, locus YNR052C, strain pop2, hits give low values 0.988 | S. cerevisiae deletion strains, locus YOL006C, strain TOP1, hits give low values 0.983 | S. cerevisiae deletion strains, locus YOL012C, strain htz1 0.968 | S. cerevisiae deletion strains, locus YOL147C, strain pex11, hits give low values 0.993 | S. cerevisiae deletion strains, locus YOR001W, strain rrp6, hits give low values 0.994 | S. cerevisiae deletion strains, locus YOR061W, strain CKA2, hits give low values 1.01 | S. cerevisiae deletion strains, locus YOR069W, strain VPS5, hits give low values 1.01 | S. cerevisiae deletion strains, locus YOR070C, strain gyp1, hits give low values 0.989 | S. cerevisiae deletion strains, locus YOR080W, strain dia2, hits give low values 0.976 | S. cerevisiae deletion strains, locus YOR083W, strain WHI5, hits give low values 0.954 | S. cerevisiae deletion strains, locus YOR106W, strain vam3, hits give low values 0.956 | S. cerevisiae deletion strains, locus YOR136W, strain idh2, hits give low values 0.992 | S. cerevisiae deletion strains, locus YOR144C, strain elg1, hits give low values 0.986 | S. cerevisiae deletion strains, locus YOR184W, strain ser1, hits give low values 0.976 | S. cerevisiae deletion strains, locus YOR231W, strain MKK1, hits give low values 1.04 | S. cerevisiae deletion strains, locus YOR265W, strain rbl2, hits give low values 0.988 | S. cerevisiae deletion strains, locus YOR270C, strain vph1, hits give low values 1.01 | S. cerevisiae deletion strains, locus YOR290C, strain snf2, hits give low values 1.01 | S. cerevisiae deletion strains, locus YOR316C, strain cot1, hits give low values 0.989 | S. cerevisiae deletion strains, locus YPL051W, strain arl3, hits give low values 0.997 | S. cerevisiae deletion strains, locus YPL055C, strain LGE1, hits give low values 1.03 | S. cerevisiae deletion strains, locus YPL078C, strain atp4, hits give low values 0.948 | S. cerevisiae deletion strains, locus YPL106C, strain sse1, hits give low values 0.998 | S. cerevisiae deletion strains, locus YPL240C, strain hsp82, hits give low values 0.985 | S. cerevisiae deletion strains, locus YPL241C, strain CIN2, hits give low values 1 | S. cerevisiae deletion strains, locus YPL256C, strain CLN2, hits give low values 1.03 | S. cerevisiae deletion strains, locus YPR119W, strain clb2, hits give low values 0.983 | S. cerevisiae deletion strains, locus YPR141C, strain kar3, hits give low values 0.993 | S. cerevisiae deletion strains, locus YPR163C, strain tif3, hits give low values 0.981 | S. cerevisiae deletion strains, locus YPR167C, strain met16, hits give low values 0.986 | S. cerevisiae deletion strains, strain wtn01, hits give low values 0.99 | S. cerevisiae strains, strain wild type, hits give low values 1.01
